# Data published in PubChem BioAssay AID1117319 (Southern Research Institute, 2015).
# “And” between values parts separate entries of the source, which are not always exact repeats. Identical values can stand only once. About 1,500 (0.58%) of roughly 260,000 compounds were called active. Roughly 5% stayed inconclusive and do not appear here. A selection follows. Potency and affinity values are given separately. Unmarked numbers belong to inactive results.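 How the source made its calls: active means inhibition above a set limit at one or more doses, reproduced on every date tested; inconclusive means results disagree between test dates, or hit never tested in dose response; inactive means the rest.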
# Biological target: Virion infectivity factor (Human immunodeficiency virus type 1 group M subtype B (isolate BH10)) + Virion infectivity factor (Human immunodeficiency virus type 1 group M subtype B (isolate BRU/LAI)) + Virion infectivity factor (Human immunodeficiency virus type 1 group M subtype B (isolate PCV12)) + Virion infectivity factor (Human immunodeficiency virus type 1 group M subtype B (isolate HXB2)) + DNA dC->dU-editing enzyme APOBEC-3G (Homo sapiens) (UniProt P69720+P69721+P69722+P69723+Q9HC16)
# Assay: inhibitors of Vif binding to APOBEC3G peptide, primary screen, biochemical, TR-FRET, GST-Vif 1-94, biotin-A3G peptide, dose response retest (AID 1117319);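 further: Vif residues 1-94 fused to GST binding biotinylated APOBEC3G peptide 110-148; 0% = full assay without inhibitor and 100% = GST in place of GST-Vif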
# Conditions: stronger effect = higher value
row,SMILES,inhibition
1,CCOC(=O)c1oc2ccccc2c1COC(=O)CNC(=O)c1cccc(C)c1,-6.29%
2,CN(C)Cc1c(C(=O)N/N=C/c2cccc(OCc3ccccc3)c2)nnn1-c1nonc1N,19.4%
3,CCN(CC)c1ccc(C(=O)NNC(=O)c2cccn2C)cc1,5.54%
4,O=C(O)c1ccc2c(c1)CCCN2,-1.03%
5,O=S(=O)(c1ccc2c(c1)CCCN2)N1CCCCC1,8.06%
6,CCOc1ccc(NC(=O)CN2CCN(CC(=O)Nc3ccc(C(N)=O)cc3)CC2)cc1,-3.98%
7,COc1ccc2c(c1)CC/C(=C/c1ccccn1)C2=O,-2.19%
8,CCOc1ccc(/C=C/C2=Cc3c(sc(NC(=O)CSc4n[nH]c(N)n4)c3C#N)C(C)(C)C2)cc1,1.67%
9,Cc1ccsc1/C=C/C1=Cc2c(sc(NC(=O)CSc3n[nH]c(N)n3)c2C#N)C(C)(C)C1,22.1%
10,COC1C=COC2(C)Oc3c(C)c(O)c4c(O)c(c(CN5CCN(C)CC5)c(O)c4c3C2=O)NC(=O)C(C)=CC=CC(C)C(O)C(C)C(O)C(C)C(OC(C)=O)C1C (configuration not stated),13.7%
11,CO[C@H]1C=CO[C@@]2(C)Oc3c(C)c(O)c4c(O)c(c(C=NN5CCN(C6CCCC6)CC5)c(O)c4c3C2=O)NC(=O)C(C)=CC=C[C@H](C)[C@H](O)[C@@H](C)[C@@H](O)[C@@H](C)[C@H](OC(C)=O)[C@@H]1C,-8.62%
12,CCCn1c2ccc(C)cc2c2nnc(SCCN3CCOCC3)nc21,-4.1%
13,CC(C)N1CCC(=O)NC1=O,3.79%
14,O=C1CC(CSc2ccc(Cl)cc2)=NN1,-2.88%
15,Cc1ccc(SCC2=NNC(=O)C2)cc1,74.7%
16,COc1ccc(CCNC(=O)c2ccc(NS(=O)(=O)c3c(C)noc3C)cc2)cc1OC,-8.32%
17,COc1cccc(C(=O)N[C@@H](CCSC)c2nc3ccccc3[nH]2)c1,5.58%
18,Cc1ccc(C2C3CSCC=C3C(C#N)=C(N)C2(C#N)C#N)cc1 (configuration not stated),8.68%
19,N#CC1=C(N)C(C#N)(C#N)C(c2cccnc2)C2COCC=C12 (configuration not stated),0.31%
20,CCOC(=O)c1c(C)[nH]c(C(=O)OCC(=O)Nc2cccnc2Cl)c1C,-0.74%
21,Cc1ccc(C(=O)CN2/C(=C(\O)c3ccccc3)C(=O)c3ccccc3S2(=O)=O)c(C)c1,2.58%
22,O=C(CN1/C(=C(/O)c2ccccc2)C(=O)c2ccccc2S1(=O)=O)c1ccccc1,-0.58%
23,COc1cccc(-c2nnc3sc(-c4ccco4)nn23)c1,5.27%

row,SMILES,inhibition
1,c1coc(-c2nn3c(-c4ccco4)nnc3s2)c1,24.5%
2,CCOc1ccccc1NC(=O)CSc1n[nH]c(=O)n1-c1ccccc1,-11.6%
3,COC(=O)CNc1ccc2c(c1)OCO2,26.3%
4,CCOC(=O)Nc1ccc2c(c1)OCO2,-0.36%
5,Cn1c(CNC(=O)CNC(=O)c2cccc(F)c2)cc(=O)n(C)c1=O,1.22%
6,O=C1CC(N2CCSCC2)C(=O)N1c1cccc(Cl)c1 (configuration not stated),2.84%
7,COc1ccc(/C=C2/C(=N)N3N=C(CC(=O)N4CCCC4)SC3=NC2=O)cc1,-6.36%
8,N=C1/C(=C/c2ccco2)C(=O)N=C2SC(CC(=O)N3CCCC3)=NN12,22.9%
9,COc1ccc(CNC(=O)COC(=O)c2[nH]c(C)c(C(C)=O)c2C)cc1OC,7.14%
10,CN(c1ccc(OCC(=O)NC2CCC(O)CC2)cc1)S(=O)(=O)c1ccc(Cl)cc1 (configuration not stated),-2.71%
11,O=c1cc(-c2ccccc2Cl)oc2cc(O)cc(O)c12,-0.34%
12,O=c1cc(-c2ccccc2F)oc2ccccc12,17.5%
13,O=c1[nH]c(=O)n(Cc2ccccc2)c2nc(-c3cccs3)n(CCO)c12,0.78%
14,Cc1ccc(S(=O)(=O)Cn2nnnc2C(CC(C)C)N2CCN(C(=O)c3ccco3)CC2)cc1 (configuration not stated),28%
15,Cc1ccc(S(=O)(=O)Cn2nnnc2C(CC(C)C)N2CCN(c3ccccc3)CC2)cc1 (configuration not stated),-7.24%
16,COC(=O)CSc1ncnc2scc(-c3ccccc3)c12,13.7%
17,Cc1ccc2cccc(Oc3ncnc4scc(-c5ccccc5)c34)c2n1,-1.8%
18,COc1ccc(C2CC(=O)c3ccccc3O2)cc1 (configuration not stated),18.3%
19,COc1cc(C)cc2c1OC(c1ccccc1)CC2=O (configuration not stated),-0.37%
20,O=c1c2cn[nH]c2[nH]c(=S)n1-c1ccccc1F,-1.23%
21,CCC(C)NCCCOc1c(C)cc(C)cc1Br (configuration not stated),-1.93%
22,CCC(CC)C(=O)N(CCc1ccc(OC)cc1)Cc1nc2ccccc2c(=O)[nH]1,-1.67%
23,COCC(=O)N(CCc1ccc(OC)cc1)Cc1nc2ccccc2c(=O)[nH]1,0.5%

row,SMILES,inhibition
1,O=C(CNC(=O)c1cccc(Cl)c1)NCC(c1cccs1)N1CCOCC1 (configuration not stated),-8.67%
2,Cc1nnc2ccc(-c3cccc(NS(C)(=O)=O)c3)nn12,30.9%
3,CCCn1c(SC/C(O)=C(\C#N)c2nc3ccccc3[nH]2)n[nH]c1=O,8.52%
4,Cc1cc(C)n2c(SCC(O)=C(C#N)c3nc4ccccc4[nH]3)nnc2n1,-1.4%
5,O=C(Nc1ccccn1)C1CCN(S(=O)(=O)c2cccs2)CC1,-2.3%
6,O=C(Nc1ccc(Cl)cn1)C1CCN(S(=O)(=O)c2cccs2)CC1,2.8%
7,Cc1ccc(S(=O)(=O)NCC(=O)OC(C(=O)c2ccccc2)c2ccccc2)cc1 (configuration not stated),17.9%
8,CCCCN1C(=O)C(CC(=O)NCc2ccco2)CC(C(=O)N(CC)CC)=C1C (configuration not stated),-1.7%
9,Cn1cc(C(=O)N/N=C/c2ccc(Br)c([N+](=O)[O-])c2)c2ccccc21,-0.7%
10,NC(=O)COC(=O)CNC(=O)c1ccc(Cl)cc1,-2.39%
11,Cc1ccc(C(=O)Nc2sc3c(c2C#N)CCCCC3)cc1C,-3.7%
12,Cc1cccc(C(=O)Nc2sc3c(c2C#N)CCCCC3)c1,-5.88%
13,CC(C)(C)c1ccc(OCCC(=O)OCC(=O)Nc2ccc(N3CCOCC3)cc2)cc1,-3.5%
14,O=P(c1ccccc1)(c1ccccc1)c1cc(S(=O)(=O)O)ccc1O,26.4%
15,O=Nc1c(O)ccc2cc(S(=O)(=O)O)ccc12,24.3%
16,Nc1cc(S(=O)(=O)O)cc2ccc(S(=O)(=O)O)cc12,0.1%
17,O=C(O)c1cc(S(=O)(=O)O)ccc1O,9.92%
18,COc1ccc(C)cc1-n1c(C)cc(C=O)c1C,-0.15%
19,c1ccc(Cn2ncc3ccccc32)cc1,23.7%
20,Cc1cc([N+](=O)[O-])nn1CC(=O)N/N=C/c1ccccc1Br,-3.16%
21,Cc1cc(NS(=O)(=O)c2ccc(NC(=O)Cc3cccs3)cc2)no1,-3.09%
22,Cc1ccnc(NS(=O)(=O)c2ccc(NC(=O)Cc3ccccc3)cc2)n1,4.16%
23,COC(=O)c1ccc(C(=O)OC)c(NC(=O)CCC(=O)O)c1,17.1%

row,SMILES,inhibition
1,COC(=O)c1cc(OC)c(OC)cc1NC(=O)Cc1cccs1,10.3%
2,Cc1nc2ccc(NC(=O)Cc3ccccc3F)cc2s1,13.4%
3,Cc1cc(NC(=O)CCCC(=O)NCc2cccs2)no1,10.9%
4,Cc1nc2ccc(NC(=O)Cc3ccsc3)cc2s1,-2.69%
5,O=C(Cc1cccs1)Nc1ccc(S(=O)(=O)Nc2ncccn2)cc1,26.2%
6,COc1ccc(OC)c(-c2nc(C(N)=O)c3[nH]c(=O)n(-c4ccc(F)cc4)c3n2)c1,-0.73%
7,NNC(=O)c1nc(-c2cccc(-n3cccc3)c2)no1,2.13%
8,CC(=O)Nc1ccc(C(=O)COC(=O)CCc2ccccc2)c(F)c1,-7.82%
9,FC(F)(F)c1cnc(-n2cc[nH]c2=S)c(Cl)c1,-3.85%
10,CCCCN=C1NC(=O)C(CC(=O)NCCc2ccc(OC)cc2)S1 (configuration not stated),21.5%
11,CCOc1ncccc1C(=O)NCCN1C(=O)S/C(=C/c2cccs2)C1=O,17.3%
12,Cc1nc(Nc2ccccc2)c2oc3ccc(Cl)cc3c2n1,-10.6%
13,Cc1ccc(-c2cc(C(=O)Nc3ccccc3C)c3ccccc3n2)o1,0.87%
14,Cc1ccc(NC(=O)c2cc(-c3ccc(C)o3)nc3ccccc23)cc1,20.7%
15,CCc1c(C(=O)OC)nnc2cc(C)nn12,-2.39%
16,COc1ccc(SCC(=O)Nc2ccc(N3CCN(C)CC3)c(F)c2)cc1,-1.67%
17,CNC(=O)COC(=O)c1[nH]c(C)c(C(C)=O)c1C,1.68%
18,CC(=O)c1c(C)[nH]c(C(=O)OCC(=O)NCC(C)C)c1C,-6.38%
19,CCOC(=O)c1c(C)[nH]c(C(=O)OCC(=O)N2CCN(S(=O)(=O)c3ccc(C)cc3C)CC2)c1C,-6.76%
20,Cc1[nH]ccc(=O)c1Oc1ncc(C(F)(F)F)cc1Cl,-2.35%
21,Cc1ccc(-c2nn(Cc3ccccc3)cc2/C=C/C(=O)O)cc1C,-3.26%
22,COc1ccc(OC)c(C(c2nnnn2C2CCCC2)N2CCN(c3ccccc3F)CC2)c1 (configuration not stated),-6.38% and 2.54%
23,COc1ccc(C)cc1NC(=O)C(C)N(c1ccc(C)cc1)S(C)(=O)=O (configuration not stated),-0.78%
